In the supplement of paper PMC5641865, “A screen for kinase inhibitors identifies antimicrobial imidazopyridine aminofurazans as specific inhibitors of the Listeria monocytogenes PASTA kinase PrkA” (The Journal of Biological Chemistry, 2017):
± gives the standard deviation of the averaged measurements.

system: Listeria monocytogenes 10403S; experiment: growth inhibition relative to ceftriaxone-alone control; higher = stronger potentiation of ceftriaxone growth inhibition; conditions: 10 µM; ceftriaxone 1 ug/ml; 12 h
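Also: End-point A600 read in BHI broth at 37 °C with 2% DMSO, inhibition computed as (1 − OD with compound plus ceftriaxone ÷ OD with ceftriaxone only) × 100.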

Row | Structure (SMILES) | growth inhibition
1 | O=C1NC(=O)[C@@H](c2cn3c4c(cccc24)CCC3)[C@@H]1c1c[nH]c2ccccc12 [ARQ 197 (Tivantinib)] | 63.3 ± 38%
2 | COc1cc2ncnc(Nc3ccc(C)c(O)c3)c2cc1OC | -12.9 ± 9.4%
3 | NC(=O)Nc1cc(-c2cccc(F)c2)sc1C(=O)N[C@H]1CCCNC1 | 16.7 ± 12%
4 | CNC(=O)c1cncc(/C=C/c2ccccc2C)c1 | 25.3 ± 14%
5 | CCn1c(-c2nonc2N)nc2c(C#CCN)ncc(OCCCN)c21 | -1.03 ± 0.6%
6 | NS(=O)(=O)c1ccc(NC=C2C(=O)Nc3ccc4ncsc4c32)cc1 | -8.58 ± 4.7%
7 | c1cc(-c2cnn3nc(N4CCOCC4)ccc23)nc(NC2CC2)n1 | -1.92 ± 0.84%
8 | NS(=O)(=O)c1ccc(N/C=C2\C(=O)Nc3ccc4ncsc4c32)cc1 | -2.62 ± 4.2%
9 | NC(=O)c1ccc(Oc2nccc(-c3c(-c4ccc(F)cc4)ncn3C3CCNCC3)n2)cc1 | -2.66 ± 0.33%
10 | COc1ccc2cc(-c3c(-c4ccncc4)nc(-c4ccc(S(C)(=O)=O)cc4C)n3C)ccc2c1 | -1.1 ± 3.1%
11 | N#Cc1c(NC(=O)c2cccc3ccccc23)sc2c1CCCC2 | -6.35 ± 1.2%
12 | Nc1ncnc2c1c(-c1cnc3[nH]ccc3c1)nn2C1CCCC1 | 42.9 ± 23%
13 | COc1cc2ncn(-c3cc(OCc4ccccc4S(C)(=O)=O)c(C#N)s3)c2cc1OC | 12.7 ± 3%
14 | Fc1ccc(-c2c(-c3ccncc3)nc3n2CCS3)cc1 | -6.65 ± 12%
15 | CC(C)(C)Cn1c(N)nc2ccc(-c3[nH]c(C(C)(C)C)nc3-c3ccc(F)cc3)nc21 | 97.5 ± 1.3%
16 | CCn1c(-c2nonc2N)nc2c(C#CC(C)(C)O)ncc(OC[C@@H]3CCCN3)c21 | 74 ± 6.7%
17 | COc1ccc2[nH]c3c4[nH]c5ccc(OC)cc5c4c4c(c3c2c1)C(=O)NC4=O | -8.86 ± 4.5%
18 | Cc1cc(Cl)cc2c1NC(=O)C2=NNc1ccc(S(N)(=O)=O)cc1 | -9.29 ± 7.3%
19 | N#CC(=C(/N)Sc1ccccc1N)/C(C#N)=C(\N)Sc1ccccc1N | 51.1 ± 42%

Row | Structure (SMILES) | growth inhibition
20 | O=C(O)c1ccc2c(c1)nc(Nc1cccc(Cl)c1)c1ccncc12 [CX-4945 (Silmitasertib)] | 76.2 ± 9.6%
21 | N#Cc1c(NC(=O)c2ccccc2F)sc2c1CCCC2 | -3.06 ± 2.3%
22 | CCn1c(-c2nonc2N)nc2ccncc21 | -0.136 ± 1.1%
23 | Cc1ccc(Nc2ccnc(Nc3cccc(C(N)=O)c3)n2)cc1O | -4.84 ± 3.2%
24 | COc1ccc(-c2nn3ncccc3c2-c2ccnc(Nc3ccc(Cl)c(C(F)(F)F)c3)n2)cc1 | -8.69 ± 0.94%
25 | Cc1nnc(-c2ccc(C)c(-c3ccc(C(=O)Nc4cccc(C#N)c4)cc3)c2)o1 | 6.6 ± 12%
26 | COc1cc(N2CCN(C(C)C)CC2)ccc1Nc1nc(Nc2cccc(F)c2C(=O)O)c2cc[nH]c2n1 | -0.452 ± 1.2%
27 | CCn1c(-c2nonc2N)nc2cncc(C(=O)N3CC[C@H](N)C3)c21 | 7.57 ± 2.1%
28 | O=C1NC(=O)C(c2cccc(Cl)c2)=C1Nc1ccc(O)c(Cl)c1 | -7.55 ± 15%
29 | NS(=O)(=O)c1ccc(-c2ccc3c(NC(=O)C4CC4)n[nH]c3c2)cc1 | -10.8 ± 16%
30 | Cc1cc(O)cc(C)c1/C=C/c1cncc(-c2nn[nH]n2)c1 | -2.34 ± 0.16%
31 | Cc1ccc2c(c1)/C(=N/Nc1ccc(S(N)(=O)=O)cc1)C(=O)N2 | 2.4 ± 3.2%
32 | Cn1cc(C2=C(c3ccc(Cl)cc3Cl)C(=O)NC2=O)c2ccccc21 | 19.5 ± 33%
33 | COc1ncc(-c2ccc3nccc(-c4ccnnc4)c3c2)cc1NS(=O)(=O)c1ccc(F)cc1F | 12.8 ± 7.8%
34 | COc1cc(N2CCC(N3CCN(C)CC3)CC2)ccc1Nc1ncc(Cl)c(Nc2ccccc2S(=O)(=O)C(C)C)n1 | 79.1 ± 24%
35 | NS(=O)(=O)c1ccc(N/N=C2\C(=O)Nc3cccc(CCc4ccncc4)c32)cc1 | -4.56 ± 8.2%
36 | COc1ccc2cc(-c3c(-c4ccncc4)nc(-c4ccc([S+](C)[O-])cc4C)n3C)ccc2c1 (stereo not drawn) | 17.6 ± 9%
37 | CCn1c(-c2nonc2N)nc2c(C#CC(C)(C)O)nc(OC[C@H](N)c3ccccc3)cc21 | 66.2 ± 2.7%
38 | O=C(NOCC1CC1)c1ccc(F)c(F)c1Nc1ccc(I)cc1Cl | 8.54 ± 25%
